{
  "source": "the supplement of paper PMC10338343",
  "note": "± gives the standard deviation.",
  "data": [
    {"system": "EfPiwi piRISC loaded with L1MC piRNA (26 nt)", "test": "pre-steady-state target cleavage rate (min^-1); auxiliary factor: none (no Gtsf1); guide: L1MC piRNA 5'p-UAACUAAAUACUAUGCAAGCUGUAGG; MIWI and MILI are mouse PIWI proteins and EfPiwi is from a freshwater sponge; tags in brackets are library labels; higher = faster piRNA-guided slicing of the target", "method": "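Cleave-'n-Seq: a library of target RNAs (target site in constant flanks) at […] was incubated with 1 nM active freshwater sponge Ephydatia fluviatilis Piwi piRISC (synthetic 5'-monophosphorylated piRNA guide) with or without 500 nM EmGtsf1 at 33 °C for 1 min to 16 h. Uncleaved targets were sequenced and the pooled three trials fitted to a burst-and-steady-state model to give the pre-steady-state cleavage rate (min^-1). Sequence is the target site only. Fits with R² ≤ 0 are excluded.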", "values": [
      {"sequence": "UCCUGGUACAGGAUGCAUAGUAUUUUCAAA", "pre-steady-state target cleavage rate": "< 0.0001"},
      {"sequence": "UCCUGGAUGAGCUUGCAUAGUAGUUUAGUUA", "pre-steady-state target cleavage rate": "0.0124 ± 0.0079"},
      {"sequence": "UCCUGGAUGUCGUUGCAUAGAUAUUAGUUA", "pre-steady-state target cleavage rate": "< 0.0001"},
      {"sequence": "UCCUGGAUGUCGAACGAUAGUAUUUGGUUA", "pre-steady-state target cleavage rate": "< 0.0001"},
      {"sequence": "UCCUGGAUGUCCUUCGAUAGUAUUUAGUUA", "pre-steady-state target cleavage rate": "< 0.0001"},
      {"sequence": "UCCUGGAUGUCGAACGUAAGAAUUUAGUAA", "pre-steady-state target cleavage rate": "< 0.0001"},
      {"sequence": "UCCUGGAUGUCGAACGUAAGUAUUUAGUCA", "pre-steady-state target cleavage rate": "< 0.0001"},
      {"sequence": "UCCUGGAUCAGCUUGCAUAGUAUUUACGUUA", "pre-steady-state target cleavage rate": "0.011 ± 0.006"},
      {"sequence": "UCCUGGAUGUCGAACCUUAGUAUUUAGUUA", "pre-steady-state target cleavage rate": "< 0.0001"},
      {"sequence": "UCCUGGAUGUCGUUGAAUAGUAUUUAGUUA", "pre-steady-state target cleavage rate": "< 0.0001"},
      {"sequence": "UCCUGGAUCAGGAAGCAUAGUAUUUAGAAA", "pre-steady-state target cleavage rate": "< 0.0001"},
      {"sequence": "UCCUGCUACAGCUUGCAUAGUAUUUAGCUA", "pre-steady-state target cleavage rate": "< 0.0001"},
      {"sequence": "UCCUGGAUGUCGAAGCAUAGUAUUUAGUGA", "pre-steady-state target cleavage rate": "< 0.0001"},
      {"sequence": "UCCUGGAUGUCCUUCCAUAGUAAUUAGUUA", "pre-steady-state target cleavage rate": "< 0.0001"},
      {"sequence": "UCCUGGAUGUCGAAGCAUAGUAUUUAGGUA", "pre-steady-state target cleavage rate": "< 0.0001"},
      {"sequence": "UCCUGGAUGUCGAAGCAUAGUAUUUACUAA", "pre-steady-state target cleavage rate": "< 0.0001"},
      {"sequence": "UCCUGGAUGAGCUUGCAUAGAUUUUAGUAA", "pre-steady-state target cleavage rate": "< 0.0001"},
      {"sequence": "UCCUGGAUGUCGAAGCAUACUAAUUAGUUA", "pre-steady-state target cleavage rate": "< 0.0001"},
      {"sequence": "UCCUGGUGACAGCUUGCAUAGUAUUUAGUUA", "pre-steady-state target cleavage rate": "0.0577 ± 0.023"},
      {"sequence": "UCCUGGAUGUCCUUGCAUACUAUUUAGAUA", "pre-steady-state target cleavage rate": "< 0.0001"},
      {"sequence": "UCCUGGAUGUCCUUGCAUAGUUUUUACUUA", "pre-steady-state target cleavage rate": "< 0.0001"},
      {"sequence": "UCCUGGAUGUCCUUCGUUAGUAUUUAGUUA", "pre-steady-state target cleavage rate": "< 0.0001"},
      {"sequence": "UCCUGCUACAGCAUCCAUAGUAUUUAGUUA", "pre-steady-state target cleavage rate": "< 0.0001"},
      {"sequence": "UCCUGGGACAGCUUGCAUAGUAUUUAGUUA", "pre-steady-state target cleavage rate": "0.00525 ± 0.0051"},
      {"sequence": "UCCUGGAUGUCGAAGCAUAGUUAAAUCAAA [g10:g16:cont:t1A]", "pre-steady-state target cleavage rate": "< 0.0001"},
      {"sequence": "UCCUGGAUGUCGAACGUAUGUAUUUAGUAA", "pre-steady-state target cleavage rate": "< 0.0001"},
      {"sequence": "UCCUGGAUGUCGAACCAUAGUAUUUCAGUUA", "pre-steady-state target cleavage rate": "< 0.0001"},
      {"sequence": "UCCUCCUACAGGAUGCAUAGUAUUUUCAAA", "pre-steady-state target cleavage rate": "< 0.0001"},
      {"sequence": "UCCUGGAUGUCGAACGUAUGUAUUUAGUUU [g2:g11:cont:t1U]", "pre-steady-state target cleavage rate": "< 0.0001"},
      {"sequence": "UCCUGGAUGUCGAUGCACAGUAUUUAGUUA", "pre-steady-state target cleavage rate": "< 0.0001"},
      {"sequence": "UCCUGGAUGUCGAACGUUUGUAAUUAGUUA", "pre-steady-state target cleavage rate": "< 0.0001"},
      {"sequence": "UCCUCGUACAGCUUGCAUAGAAUUUAGUUA", "pre-steady-state target cleavage rate": "0.00853 ± 0.0037"},
      {"sequence": "UCCUGGAUGUCGAACGUAUCUAUUUACAUA", "pre-steady-state target cleavage rate": "< 0.0001"},
      {"sequence": "UCCUGGAUGUCGUUCAUAGUAUUUAGUUA", "pre-steady-state target cleavage rate": "< 0.0001"},
      {"sequence": "UCCUGGAUGUCGUUGCAUAGAUUUAGUUA", "pre-steady-state target cleavage rate": "< 0.0001"},
      {"sequence": "UCCUGGAUCAGCUUGCAUAGUAGUUAGUUA", "pre-steady-state target cleavage rate": "0.0324 ± 0.012"},
      {"sequence": "UCCUGGAUCAGCUUGCAUAGUAUCUUAGUUA", "pre-steady-state target cleavage rate": "0.0132 ± 0.0071"},
      {"sequence": "UCCUGGAUGUCGAACGUUAGAAUUUUGUUA", "pre-steady-state target cleavage rate": "< 0.0001"},
      {"sequence": "UCCUGGAUGUCGAAGCAUAGUAUAUACUUA", "pre-steady-state target cleavage rate": "< 0.0001"},
      {"sequence": "UCCUGGAUGUCGAUGCAUAGUAUUCAGUUA", "pre-steady-state target cleavage rate": "< 0.0001"}
    ]}
  ]
}
